# High-throughput results from PubChem BioAssay.
# Pf growth 48h = P. falciparum growth inhibition at 48 hours (one generation); AID 504832; 310,000 tested, 5.9% active; P. falciparum luciferase growth in erythrocytes, 48 h; Potency, µM (top dose mostly 28.7 µM), actives largely listed as inhibitors
#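 A one-generation exposure of luciferase-tagged malaria parasites in RPMI 1640/Albumax erythrocyte culture, 37 C and 5% CO2. Inhibition is inferred from decreased luminescence after adding detection reagent.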
# AMA1-RON2 inh = inhibitors of Plasmodium falciparum AMA1-RON2 interaction; AlphaScreen AMA1-biotinylated RON2 peptide binding; Potency, µM (highest dose often 58.2 µM), hits mostly inhibitors; 360,000 tested, 0.2% active; AID 720542; further: nearly all actives have a fitted effect of over 45% in size
#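 AMA1 (3D7) with his tag at 25 nM final met compounds first, then biotinylated RON2 peptide at 25 nM; detection used donor plus acceptor beads, 10 µg/mL apiece, read by AlphaScreen after 30 min at room temperature.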
# HCV inh = inhibitors of hepatitis C virus infection; AID 651820; Potency, µM (highest dose often 41.8 µM), hits mostly inhibitors; 340,000 tested, 3.4% active; Huh7.5.1 HCVcc-Cre infection, luciferase reporter, 44 h
#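 Cells (1,000/well) were plated 4 h before compound, then infected with HCVcc-Cre virus (~0.5 moi). After 44 h further culture, infection was read as luciferase luminescence following a 15 min substrate incubation at room temperature.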
# Pf growth 96h = inhibits malaria parasite growth, 96 h | P. falciparum luciferase reporter growth, 96 h | Potency, µM (highest dose often 28.7 µM), actives largely listed as inhibitors | 320,000 tested, 6.9% active | AID 504834
#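 Compounds incubated with erythrocytes infected by luciferase-expressing P. falciparum (2% hematocrit, 0.05% parasitemia final) for 96 hours, 37 C in 5% CO2. Growth inhibition scored as decreased luciferase luminescence.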
# Numbers stand for hits; 0 = inactive; ? = inconclusive; - = not tested or not shown; [ ] = remark or other dose. The list is not random: actives were taken first. Their share in the collection is about 11%. The call rests on the fitted dose curve; in most records, active means well fitted curve in the direction sought with a large enough effect; inconclusive means small, poorly fitted or top-dose-only effect, or another doubt; inactive means no such curve, though single readings can be large; an effect the other way counts as inactive or inconclusive.
SMILES,Pf growth 48h,AMA1-RON2 inh,HCV inh,Pf growth 96h
COc1cnc(-c2ccccn2)nc1Oc1cccc(Cl)c1,?,0,0,2.6µM
Cc1ccc(C)c(-n2nnnc2Sc2nnnn2-c2ccccc2)c1,-,0,11µM,0
O=C(Nc1nc2ccsc2c(=O)s1)c1ccc(Cl)cc1,0,0,0,0
O=C(CSc1ncnc2nc[nH]c12)c1ccc2ccccc2c1,0,0,0,5.2µM
C=CCn1cccc(/C=C/C(=O)c2ccc(C(C)(C)C)cc2)c1=S,?,?,10µM,?
C#CCOc1c(Br)cc(/C=N/O)cc1OCC,-,0,2.2µM,0
COc1ccc(N(C(=O)CCl)C(C(=O)NCCc2ccccc2)c2cccs2)cc1Cl (centres undefined),9.3µM,0,0.56µM,4.7µM
O=C(NCCc1ccc(O)c(O)c1)C1COc2ccccc2O1 (centres undefined),?,0,?,0
CCOC(=O)N1CCN(C(=O)COc2ccc3ccccc3c2Br)CC1,0,0,0,13.1µM
Cc1cc(C)c2cc(C(c3nnnn3C3CCCC3)N3CCOCC3)c(=O)[nH]c2c1 (centres undefined),?,0,0,0
Cc1c(Br)c([N+](=O)[O-])nn1CCCC(=O)NC(C)c1ccccc1 (centres undefined),0,0,0,?
COc1cc(C=O)c(Br)cc1OCC(=O)NCCc1ccccc1,0[5.75 µM],0,0,0
Cc1ccc(Cl)cc1S(=O)(=O)N1CCC(C(=O)NC2CCN(Cc3ccccc3)CC2)CC1,7.4µM,0,?,0
Nc1cc(=O)[nH]c(SCC(=O)Nc2ccc(Oc3ccccc3)cc2)n1,0,0,0,0
COc1ccc(NS(=O)(=O)c2ccc(NC(=O)C3CC3)cc2)cc1,0,0,10µM,?
CCN(CC)C(=S)SCC(=O)c1ccc(Br)cc1,0,0,0,0
Cc1ccc(-c2nc3[nH]c(=O)cc(NC(=O)c4cccs4)n3n2)cc1,?,0,0,?
CC(C)(c1ccccc1)c1ccc(OCCN2CCOCC2)cc1,0,?,0,?
Cc1cc(C)n(-c2cccc(F)n2)n1,0,0,0,0
COc1ccccc1CNC(=O)Cn1nc(C(F)(F)F)cc1C,12µM,0,0,15µM
Cc1ccc(NC(=O)Cc2nc(COC(=O)c3c(F)cccc3Cl)cs2)cc1,-,0,8.91µM,-
Cc1ccc(S(=O)(=O)c2cc3cc(Br)ccc3oc2=O)cc1,0,0,0,1.7µM
CCCc1cc(=O)[nH]c(SCC(=O)Nc2sc3c(c2C(N)=O)CCCC3)n1,-,0,0,-
NC(=O)C1CC(O)CN1c1nc(CN2CCOCC2)nc2scc(-c3ccccc3)c12 (centres undefined),0,0,0,?
Cc1cccc2nc(COc3ccc(-c4ccccc4)cc3)cn12,0,-,-,0
SMILES,Pf growth 48h,AMA1-RON2 inh,HCV inh,Pf growth 96h
COc1ccc(CCNC(=O)/C(C#N)=C/c2cccc(OCc3ccccc3)c2)cc1OC,?,?,?,12µM
COc1ccc(/C=N/NC(=O)CN(CCc2ccccc2)S(=O)(=O)c2ccc(NC(C)=O)cc2)cc1OC,?,0,0,9.3µM
O=C(O)c1ccc(NC(C(=O)c2ccccc2)c2ccccc2)cc1 (centres undefined),-,0,0,-
Cc1cc(NC(=O)CSc2nc3c([nH]c4ccccc43)c(=O)n2-c2cccc(C(F)(F)F)c2)no1,11.7µM,0,?,9.28µM
Cc1ccccc1NC(=O)Cc1nc(COC(=O)c2cc([N+](=O)[O-])ccc2NCCO)cs1,?,0,8.91µM,?
CCOc1ccc(OCc2ccc(C(=O)Nc3cccnc3)o2)cc1,12µM,0,0,9.3µM
COc1cccc(/C=C2\SC(=S)N(CCCC(=O)Nc3ccc(C(=O)O)cc3)C2=O)c1,?,0,0,8.3µM
CCc1ccc(Nc2n[n+](-c3ccccc3)c(-c3c(Cl)cccc3Cl)s2)cc1,10µM,?,5.6µM,?
Fc1ccc(-[n+]2nc(Nc3ccccc3)sc2-c2c(Cl)cccc2Cl)cc1,?,?,10µM,?
Cc1ccc(NC(=S)N(CCCN(C)C)Cc2cc3cc4c(cc3[nH]c2=O)OCO4)cc1,?,0,?,0
Cc1ccc2cc3c(N)c(C(=O)Nc4c(C)[nH]c(=O)[nH]c4=O)sc3nc2c1,0,0,0,?
Cc1c(-c2ccccc2)[n+](=O)c2c(n1[O-])CCCC2,0,0,0,0
Cc1ccc(C)c2[nH]c(=O)c(CN(CCN3CCCC3)C(=O)Nc3cccc(Cl)c3)cc12,2.3µM,0,11µM,0
